# Data as given in PubChem BioAssay (EPA / NIEHS).
# Calls of active or inactive are those of the source. The calls were made as follows, unless noted: active = hit-call score of the fitted dose curve at least 0.9, where 1 is the maximum; inactive = score below 0.9. Peptide text beside a SMILES is read from it.
# Tests used:
# [1] = molecular target: Peroxisome proliferator-activated receptor gamma (Homo sapiens) (UniProt P37231); test: OT_PPARg_PPARgSRC1_1440: Odyssey Thera (OT) 24-hour Protein-Complementation Assay for Peroxisome Proliferator-activated Receptor Gamma/ SRC-1 Co-activator (AID 2283388; active = hit-call score of the fitted dose curve at least 0.9, where 1 is the maximum;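 also: nuclear to cytoplasmic ratio of reconstituted Venus YFP fluorescence in fixed imaged cells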)
# How it was run: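 Readout: nuclear-to-cytoplasmic 488 nm fluorescence ratio, ≥350 cells per image, 8 images per well, after 24 h compound exposure of HEK293T expressing PPARg/SRC-1 split-YFP fusions. Activity fitted in positive direction against DMSO.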
# [2] = CEETOX_H295R_11DCORT: CeeTox H295R High-throughput Steroidogenesis Assay for 11-Deoxycortisol (11DCORT) (AID 2283432); conditions: actives raise or lower the signal;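 as to AC50: 11-deoxycortisol secreted into the medium measured by LC-MS/MS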
# How it was run: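 H295R cells; 10 uM forskolin prestim 48 h; compound in 0.1% DMSO 48 h; media extracted with MTBE; 11-deoxycortisol by LC-MS/MS, 7-point standard curve; gain/loss vs DMSO baseline; viability by MTT in same wells.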
# [3] = CEETOX_H295R_OHPROG: CeeTox H295R High-throughput Steroidogenesis Assay for OH-Progesterone (OHPROG) (AID 2283435); conditions: actives raise or lower the signal
# How it was run: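 H295R adrenal cells prestimulated 48 h with 10 uM forskolin, then exposed 48 h to chemical (0.1% DMSO final). 17alpha-hydroxyprogesterone in medium quantified by HPLC-MS/MS; bidirectional fit versus DMSO, with MTT viability measured in the same wells.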
# [4] = CEETOX_H295R_CORTIC: CeeTox H295R High-throughput Steroidogenesis Assay for Corticosterone (CORTIC) (AID 2283437); conditions: actives raise or lower the signal;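 also: corticosterone secreted into medium quantified by mass spectrometry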
# How it was run: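 H295R cells were prestimulated 48 h with 10 uM forskolin, then exposed 48 h to test chemical in 0.1% DMSO. Medium corticosterone was MTBE-extracted and quantified by HPLC-MS/MS; bidirectional fit versus DMSO baseline.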
# [5] = CEETOX_H295R_CORTISOL: CeeTox H295R High-throughput Steroidogenesis Assay for Cortisol (AID 2283438); conditions: actives raise or lower the signal;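 also: cortisol secreted into medium quantified by LC-MS/MS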
# How it was run: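 Forskolin-primed H295R cells (10 uM, 48 h) treated 48 h with test chemical in 0.1% DMSO. Cortisol in medium quantified by MTBE extraction and HPLC-MS/MS; bidirectional fit vs DMSO, MTT viability in same wells.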
# [6] = CEETOX_H295R_DOC: CeeTox H295R High-throughput Steroidogenesis Assay for DOC (AID 2283439); conditions: actives raise or lower the signal
# How it was run: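 H295R cells prestimulated 48 h with 10 uM forskolin, then exposed 48 h to test chemical (0.1% DMSO final). Medium 11-deoxycorticosterone measured by HPLC-MS/MS after MTBE extraction; bidirectional fit vs DMSO, viability checked by MTT in same wells.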
# [7] = CEETOX_H295R_OHPREG: CeeTox H295R High-throughput Steroidogenesis Assay for OH-Pregnenolone (OHPREG) (AID 2283434); conditions: actives raise or lower the signal
# How it was run: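 Human adrenal H295R cells were prestimulated 48 h with 10 uM forskolin, then exposed 48 h to chemical in 0.1% DMSO. Medium 17alpha-hydroxypregnenolone was quantified by HPLC-MS/MS after MTBE extraction; bidirectional fitting versus DMSO baseline.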
# [8] = CEETOX_H295R_ESTRADIOL: CeeTox H295R High-throughput Steroidogenesis Assay for Estradiol (AID 2283440); conditions: actives raise or lower the signal;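 also: estradiol secreted into medium quantified by LC-MS/MS after dansyl derivatisation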
# How it was run: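 H295R, 48 h forskolin (10 uM) prestim → 48 h compound, 0.1% DMSO final. Estradiol in medium: MTBE extraction, dansyl chloride derivatization, LC-MS/MS. Fit bidirectional vs DMSO baseline; MTT viability in same wells.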
# [9] = CEETOX_H295R_ESTRONE: CeeTox H295R High-throughput Steroidogenesis Assay for Estrone (AID 2283441); conditions: actives raise or lower the signal;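 also: estrone secreted into medium measured by LC-MS/MS after dansyl derivatization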
# How it was run: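 H295R cells prestimulated 48 h with 10 uM forskolin, then exposed 48 h to chemicals in 0.1% DMSO final; estrone in medium extracted with MTBE, dansyl-derivatized, quantified by HPLC-MS/MS; bidirectional fitting versus DMSO, viability by MTT.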
# [10] = CEETOX_H295R_ANDR: CeeTox H295R High-throughput Steroidogenesis Assay for Androstenedione (ANDR) (AID 2283436); conditions: actives raise or lower the signal
# How it was run: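 H295R human adrenal cells (passages ≤10) were exposed to test chemicals for 48 h; androstenedione in medium was MTBE-extracted and quantified by HPLC-MS/MS against a 7-point standard curve. Bidirectional fitting used DMSO as baseline.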
# Sequence of Peroxisome proliferator-activated receptor gamma (Homo sapiens) (P37231 whole entry, looked up, the tested form may be a part): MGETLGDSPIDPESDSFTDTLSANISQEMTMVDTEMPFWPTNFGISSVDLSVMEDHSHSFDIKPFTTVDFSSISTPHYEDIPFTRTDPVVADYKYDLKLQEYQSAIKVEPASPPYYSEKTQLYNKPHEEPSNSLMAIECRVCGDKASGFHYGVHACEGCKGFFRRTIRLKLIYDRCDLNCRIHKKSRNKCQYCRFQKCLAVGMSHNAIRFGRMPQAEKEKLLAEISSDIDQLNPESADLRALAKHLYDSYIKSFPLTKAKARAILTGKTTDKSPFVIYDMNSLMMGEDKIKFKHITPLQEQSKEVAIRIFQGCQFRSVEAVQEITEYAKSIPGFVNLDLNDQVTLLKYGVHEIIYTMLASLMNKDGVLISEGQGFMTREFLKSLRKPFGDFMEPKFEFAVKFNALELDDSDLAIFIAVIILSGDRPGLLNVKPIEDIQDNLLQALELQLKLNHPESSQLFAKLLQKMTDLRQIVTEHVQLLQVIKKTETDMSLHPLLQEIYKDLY
structure (smiles),measurement,setting,value
CC(C)(C)NC(=O)[C@H]1CC[C@H]2[C@@H]3CC[C@H]4NC(=O)C=C[C@]4(C)[C@H]3CC[C@]12C,outcome,[1],inactive
same,AC50,[2],34400 nM (active)
same,outcome,[3],inactive
same,outcome,[4],inactive
same,AC50,[5],36300 nM (active)
same,AC50,[6],13500 nM (active)
O=C(O)c1ccc2c(c1)C(=O)OC2=O,outcome,[1],inactive
COC(=O)[C@H](Cc1ccccc1)NC(=O)[C@@H](N)CC(=O)O (H-Asp-Phe-OMe),outcome,[1],inactive
CCCC(CC)c1ccccc1 (stereo not drawn),outcome,[1],inactive
CN(C)c1ccc2nc3ccc(=[N+](C)C)cc-3sc2c1,outcome,[1],inactive
same,outcome,[2],inactive
same,outcome,[7],inactive
same,outcome,[3],inactive
same,outcome,[4],inactive
same,outcome,[5],inactive
same,AC50,[6],598 nM (active)
same,outcome,[8],inactive
same,outcome,[9],inactive
C=C[C@@]1(C)CC(=O)[C@]2(O)[C@@]3(C)[C@@H](O)CCC(C)(C)[C@@H]3[C@H](O)[C@H](OC(C)=O)[C@@]2(C)O1,outcome,[1],inactive
same,AC50,[2],510 nM (active)
same,AC50,[7],817 nM (active)
same,AC50,[3],799 nM (active)
same,AC50,[4],609 nM (active)
same,AC50,[5],726 nM (active)
same,AC50,[6],418 nM (active)
same,AC50,[8],774 nM (active)
same,AC50,[9],719 nM (active)
CCCCCC(=O)OCC,outcome,[1],inactive
CC(C)c1ccc(O)c(C(C)C)c1,outcome,[1],inactive
C=CCOC(=O)c1ccc(C(=O)OCC=C)c(C(=O)OCC=C)c1,outcome,[1],inactive
CC(C)(c1ccccc1)c1ccc(Nc2ccc(C(C)(C)c3ccccc3)cc2)cc1,outcome,[1],inactive
same,AC50,[2],2720 nM (active)
same,AC50,[7],1540 nM (active)
same,AC50,[3],359 nM (active)
same,outcome,[4],inactive
same,AC50,[5],9950 nM (active)
same,AC50,[6],820 nM (active)
CCCCc1ccc(Cl)cc1,outcome,[1],inactive
O=C(O)c1cc(O)c2ccccc2c1O,AC50,[1],73200 nM (active)
same,outcome,[2],inactive
same,outcome,[7],inactive
same,outcome,[3],inactive
same,outcome,[4],inactive
same,outcome,[5],inactive
same,AC50,[6],445 nM (active)
same,outcome,[8],inactive
same,outcome,[9],inactive
CCCCNC(=S)NCCCC,outcome,[1],inactive
COc1ccc(C(=O)c2ccccc2)c(O)c1,outcome,[1],inactive
same,outcome,[2],inactive
same,outcome,[7],inactive
same,outcome,[3],inactive
same,AC50,[10],25000 nM (active)
same,AC50,[4],11100 nM (active)
same,outcome,[5],inactive
same,outcome,[6],inactive
same,outcome,[8],inactive
same,outcome,[9],inactive
